# Results reported in PubChem BioAssay AID651605 (National Center for Advancing Translational Sciences (NCATS), 2012).
# Records with an inconclusive call do not appear. Active and inactive are the calls of the source. Calls follow the shape of the dose curve; as a rule, active = well fitted inhibition curve with a large enough effect; inconclusive = small, poorly fitted or top-dose-only effect; inactive = flat fitted curve, though single readings scatter.
# Molecular target: Ubiquitin carboxyl-terminal hydrolase 1 (Homo sapiens) (UniProt O94782)
# Experiment: Inhibitors of USP1/UAF1: SAR in Primary Assay
# Details: Recombinant USP1/UAF1, Ub-Rhodamine cleavage fluorescence; series mostly up to 57.1 µM; activity change, negative = inhibition: at the top concentration
# Excerpt: Deubiquitinating enzymes (DUBs) are a class of enzymes that can cleave isopeptide bond formed between the C-terminal carboxylate of ubiquitin and a lysine side-chain amino group on the target protein. Among them, ubiquitin specific proteases (USPs) constitute the largest DUB family. Human USPs are emerging as promising targets for pharmacological intervention because of their connection to a number of human diseases, including prostate, colon and breast cancer (1, 2), pediatric acute lymphoblastic leukemia (3), and familial cylindromatosis (4). The advantage of inhibiting USPs lies in the potential specificity of therapeutic intervention that can lead to better efficacy and reduce nonspecific side effects. In a collaboration between the University of Delaware and the NIH Chemical Genomics Center, a high-throughput screen assay was developed to screen for USP1/UAF1 inhibitors (5). This assay was used to test the analogs that were synthesized based on SAR around the original hit. NIH Chemical Genomics Center [NCGC] NIH Molecular Libraries Probe Centers Network [MLPCN] MLPCN Grant: DA030552-01 Assay Submitter (PI): Zhihao Zhuang, University of Delaware 1. Priolo, C., et al. (2006) The isopeptidase USP2a protects human prostate cancer from apoptosis. Cancer Res 66, 8625-8632 2. Popov, N., et al. (2007) The ubiquitin-specific protease USP28 is required for MYC stability. Nat Cell Biol 9, 765-774 3. De Pitta, C., et al. (2005) A leukemia-enriched cDNA microarray platform identifies new transcripts with relevance to the biology of pediatric acute lymphoblastic leukemia. Haematologica 90, 890-898 4. Kovalenko, A., et al. (2003) The tumour suppressor CYLD negatively regulates NF-kappaB signalling by deubiquitination. Nature 424, 801-805 5. Chen, J., et al. (2011) Selective and cell-active inhibitors of the USP1/ UAF1 deubiquitinase complex reverse cisplatin resistance in non-small cell lung cancer cells. Chem Bio 18(11):1390-400.
# 3 microliters of reagents (buffer in columns 3 and 4 as negative control and 1nM USP1/UAF1 complex in columns 1, 2, and 5-48) are dispensed into Greiner black solid bottom 1536-well assay plates. Compounds are then transferred via Kalypsys pin tool equipped with 1536-pin array (10nl slotted pins, V&P Scientific, San Diego, CA). Following an incubation step of 15 min at room temperature, 1ul of Ub-Rho substrate (150nM final concentration) is added to initiate the reaction. The plates are immediately centrifuged at 1000 rpm for 15 seconds, and subsequently transferred to a ViewLux high-throughput CCD imager (PerkinElmer) wherein kinetic measurements of fluorescence are acquired using 480 nm excitation/540 nm emission filter set (6 reads every 60 seconds, see Table 1). All reagents are diluted in an assay buffer consisting of 50mM HEPES (pH 7.8), 0.5mM EDTA, 0.1 mg/ml BSA, 1mM TCEP, and 0.01% Tween-20.
# Ubiquitin carboxyl-terminal hydrolase 1 (Homo sapiens), sequence (O94782 whole entry, looked up): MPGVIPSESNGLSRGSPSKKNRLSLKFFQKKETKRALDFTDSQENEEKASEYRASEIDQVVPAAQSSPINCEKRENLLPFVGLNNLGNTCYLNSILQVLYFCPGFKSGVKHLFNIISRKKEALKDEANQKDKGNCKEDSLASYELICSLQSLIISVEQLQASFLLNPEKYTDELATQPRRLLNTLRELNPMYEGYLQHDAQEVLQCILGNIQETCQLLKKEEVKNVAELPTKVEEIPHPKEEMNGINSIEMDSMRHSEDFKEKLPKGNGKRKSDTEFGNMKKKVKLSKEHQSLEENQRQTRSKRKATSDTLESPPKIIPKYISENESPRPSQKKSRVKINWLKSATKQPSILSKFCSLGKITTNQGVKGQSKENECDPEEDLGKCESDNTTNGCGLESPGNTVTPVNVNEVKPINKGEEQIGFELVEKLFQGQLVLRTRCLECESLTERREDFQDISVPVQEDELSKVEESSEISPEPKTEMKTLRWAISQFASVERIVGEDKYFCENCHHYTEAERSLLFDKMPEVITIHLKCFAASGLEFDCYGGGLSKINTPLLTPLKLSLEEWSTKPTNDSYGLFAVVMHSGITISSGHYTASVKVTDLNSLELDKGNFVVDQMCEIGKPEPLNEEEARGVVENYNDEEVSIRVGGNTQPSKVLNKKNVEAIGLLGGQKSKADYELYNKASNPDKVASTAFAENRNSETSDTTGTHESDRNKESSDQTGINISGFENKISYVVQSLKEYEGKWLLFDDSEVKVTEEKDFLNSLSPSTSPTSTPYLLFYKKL
SMILES,Potency,"activity change, negative = inhibition"
CC(C)c1ccccc1-c1ncc(F)c(NCc2ccc(-c3cccnc3)s2)n1,0.242 µM (active),–
CC(C)c1ccccc1-c1ncc(F)c(NCc2ccc(-n3ccnn3)cc2)n1,0.0171 µM (active),–
Clc1ccccc1-c1nc(NCc2ccc(-c3cccnc3)cc2)c2ccccc2n1,0.857 µM (active),–
Cc1cc(NCc2ccc(-c3cccnc3)cc2)nc(-c2ccccc2C(C)C)n1,0.482 µM (active),–
c1ccc(-c2nc(NCc3ccc(-c4cccnc4)cc3)c3ccccc3n2)cc1,13.6 µM (active),–
Cc1ccc(-c2ccc(CNc3nc(-c4ccccc4C(C)C)nc4ccsc34)cc2)cn1,0.0961 µM (active),–
N#Cc1ccc(-c2nc(NCc3ccc(-c4ccnc(C(F)(F)F)c4)cc3)c3ccccc3n2)cc1,–,-19.2% (inactive)
CC(C)(Sc1ccc(CCN(CCCCC2CCCCC2)C(=O)NC2CCCCC2)cc1)C(=O)O,24.1 µM (active),–
CC(C)c1ccccc1-c1nc(NCc2ccc(-c3cccnc3)cc2)c2occc2n1,0.152 µM (active),–
CC(C)c1ccccc1-c1ncc(N)c(NCc2ccc(-c3cccnc3)cc2)n1,0.271 µM (active),–
FC(F)(F)c1ccccc1-c1nc2c(c(NCc3ccc(-c4cccnc4)cc3)n1)CCC2,0.681 µM (active),–
Cc1ccc(-c2ccc(CNc3nc(-c4ccccc4C(C)C)ncc3C)cc2)cn1,0.0429 µM (active),–
CC(C)c1ccccc1-c1nccc(NCc2ccc(-c3ccnc(C(F)(F)F)c3)cc2)n1,0.764 µM (active),–
FC(F)(F)c1cc(-c2ccc(CNc3nc(-c4ccncc4)nc4ccccc34)cc2)ccn1,19.2 µM (active),–
FC(F)(F)c1ccccc1-c1nc(NCC2CCN(c3cccnc3)CC2)c2ccccc2n1,0.607 µM (active),–
Cc1cnc(-c2ccccc2C(C)C)nc1NCC1CCN(C2COC2)CC1,15.2 µM (active),–
Cc1cnc(-c2ccccc2CO)nc1NCC1CCN(c2cccnc2)CC1,7.64 µM (active),–
FC(F)(F)c1ccccc1-c1nc(NCc2ccc(-c3cccnc3)cc2)c2sccc2n1,0.857 µM (active),–
CC(C)c1ccccc1-c1ncc(F)c(NCc2ccc(-c3ccn[nH]3)cc2)n1,0.152 µM (active),–
FC(F)(F)c1cc(-c2ccc(CNc3nc(-c4ccccc4C(F)(F)F)nc4ccsc34)cc2)ccn1,3.41 µM (active),–

SMILES,Potency,"activity change, negative = inhibition"
Cc1ccc(-c2ccc(C(C)Nc3nc(-c4ccccc4C(C)C)ncc3C)cc2)cn1 (stereo not given),0.341 µM (active),–
CC(C)c1ccccc1-c1ncc(F)c(NCC2CCN(c3cccnc3)CC2)n1,0.0961 µM (active),–
CN(Cc1ccc(-c2ccccc2)cc1)c1nc(-c2ccccc2C(F)(F)F)nc2ccccc12,4.29 µM (active),–
Cc1cnc(-c2ccccc2C(F)(F)F)nc1NCc1ccc(-c2cccnc2)cc1,0.271 µM (active),–
CC(C)c1ccccc1-c1nc(NCc2ccc(-c3cccnc3)cc2)c2cccn2n1,0.215 µM (active),–
Cc1cnc(-c2ccccc2OC(C)C)nc1NCc1ccc(-n2ccnn2)cc1,0.429 µM (active),–
CC(C)c1ccccc1-c1ncc(F)c(NCC2CCN(c3cnccn3)C2)n1 (stereo not given),4.29 µM (active),–
Fc1cnc(-c2ccccc2C(F)F)nc1NCc1ccc(-c2cccnc2)cc1,1.21 µM (active),–
N#Cc1c(-c2ccccc2C(F)(F)F)nc2ccccc2c1NCc1ccc(-c2cccnc2)cc1,9.61 µM (active),–
FC(F)(F)c1ccccc1-c1nc(NCc2ccc(N3CCOCC3)cc2)c2ccccc2n1,7.64 µM (active),–
Fc1cnc(-c2ccccc2C(F)F)nc1NCc1ccc(-c2ccn[nH]2)cc1,1.52 µM (active),–
CSc1ccccc1-c1ncc(C)c(NCc2ccc(-c3cccnc3)cc2)n1,0.541 µM (active),–
CC(C)c1ccccc1-c1nc2c(c(NCc3ccc(-c4cccnc4)cc3)n1)CCC2,0.136 µM (active),–
O=[N+]([O-])c1ccccc1-c1nc(NCc2ccc(-c3cccnc3)cc2)c2ccccc2n1,4.29 µM (active),–
CC(C)c1ccccc1-c1nc(NCc2ccc(-c3cccnc3)cc2)c2sccc2n1,0.121 µM (active),–
CC(C)c1ccccc1-c1ncc(F)c(NC(C)(C)c2ccc(-n3ccnn3)cc2)n1,4.82 µM (active),–
Cc1ccc(-c2ccc(CN(C)c3nc(-c4ccccc4C(C)C)ncc3C)cc2)cn1,0.541 µM (active),–
FC(F)(F)c1ccccc1-c1nc(NCc2ccc(-c3cncnc3)cc2)c2ccccc2n1,1.92 µM (active),–
Cc1cnc(-c2ccccc2C(C)C)nc1NCc1ccc(C2CCCNC2)cc1 (stereo not given),7.64 µM (active),–
Cc1cnc(-c2ccccc2C(C)C)nc1NCC1CCN(c2cccnc2)CC1,0.0482 µM (active),–
